Results as given in PubChem BioAssay (Tox21).
Results filed as inconclusive are left out. Where a call stands in place of a potency, no number is given. Activity calls are given as the source filed them. Calls follow the shape of the dose curve; as a rule, active = well fitted cell-killing curve with a large enough effect in the repeat runs; inconclusive = weak or mixed curves, or effect the other way; inactive = flat fitted curve, though single readings scatter.

How the values were obtained:
[1] = cAMP Responsive Elements (CRE) small molecule antagonists, cell-based qHTS assay: qHTS cell viability counter screen (AID 2060913); also: nearly all actives have a fitted effect of over 40% in size
Procedure, shortened: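 CRE-bla HEK293T cells were seeded in assay medium with 10% dialyzed FBS, incubated 18 hrs at 37 C, then exposed to compounds plus 0.25 uM final NKH477 for 3 hrs. Viability was read by CellTiter-Glo luminescence after 30 min, in the same wells.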

[2] = cAMP Responsive Elements (CRE) small molecule agonists, cell-based qHTS assay: qHTS cell viability counter screen (AID 2060914); also: nearly all actives have a fitted effect of over 50% in size
Procedure, shortened: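 Luminescence read-out (CellTiter-Glo, 30 min RT) of ATP-based viability in CRE-bla HEK 293T cells, run in the same wells as the β-lactamase reporter assay after 3 h compound treatment at 37 °C.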

In the case of `O=[N+]([O-])c1cc([N+](=O)[O-])c2ccc(S(=O)(=O)O)cc2c1O`, the Potency [1] is reported as “inactive” and the Potency [2] is reported as “inactive”.

With `CC(C)CCOC(=O)CC(C)C` the Potency [1] was “inactive” and the Potency [2] was “inactive”.

For `CNC(=O)[C@H]1O[C@@H](n2cnc3c(NCc4cc(Cl)ccc4OCc4cc(C)no4)ncnc32)[C@H](O)[C@@H]1N`, the Potency [1] was “inactive” and the Potency [2] was “inactive”.

With `CC1=C(CC(=O)O)c2cc(F)ccc2/C1=C\c1ccc(S(C)=O)cc1` (stereo unspecified) the Potency [1] was “inactive” and the Potency [2] was “inactive”.

In the case of `C/C=C1/CC2C=CC1C2` (stereo unspecified), the Potency [1] is reported as “inactive” and the Potency [2] is reported as “inactive”.

With `C[C@@H](CN(C)C)CN1c2ccccc2Sc2ccccc21` the Potency [1] was “inactive” and the Potency [2] was “inactive”.

In the case of `O=C(Oc1ccccc1)c1ccccc1O`, the Potency [1] is reported as “inactive” and the Potency [2] is reported as “inactive”.

With `O=C(Oc1ccccc1)c1ccc(O)cc1` the Potency [1] was “inactive” and the Potency [2] was “inactive”.
